Only some compounds are listed: those with a hit (about 2.1% of all), similar ones and a draw of the others.
aSyn rescue: qHTS of alpha-syn Inhibitors; Yeast expressing alpha-synuclein, growth rescue, BacTiter-Glo, 24 h; Potency, µM (highest dose often 46.1 µM), most hits filed as activators; 370,000 compounds, 0.14% hits; further: nearly all actives have a fitted effect of over 65% in size
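Screening used galactose-induced yeast with toxic alpha-synuclein levels, exposed to compound for 24 hr at 30 deg C. Cell growth, read with BacTiter-Glo luminescence, gave the measured signal.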
Mito fusion yeast: qHTS Assay for Small Molecule Inhibitors of Mitochondrial Division or Activators of Mitochondrial Fusion. S. cerevisiae fusion-defective mutant growth rescue, CellTiterGlo 48 h. Potency, µM (top dose mostly 46.1 µM), usual class: activators. 320,000 compounds, 0.23% hits. AID 485298, 2010; further: nearly all actives have a fitted effect of over 45% in size
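Luminescent cell viability in 1536-well qHTS format served as the measure of rescued growth in ts fusion-mutant S. cerevisiae cultured on non-fermentable YPEG for 48 hours at 37C.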
Abeta yeast res: qHTS for compounds that reverse cellular toxicity of Amyloid beta (A-beta) peptide in yeast: Primary Screen; yeast expressing A-beta42, growth rescue, OD600, 48 h; response scale: 0% DMSO, 100% iron-clioquinol control; Potency, µM (titrated, usually from 46.1 µM), actives largely listed as activators; 410,000 compounds, 0.063% hits; AID 1347071, 2019; further: nearly all actives have a fitted effect of over 55% in size
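Yeast A-beta toxicity model in growth medium with pinned compounds, 48 h at 30 C; growth read as absorbance at 600 nm. Normalized to FeCl3/clioquinol equimolar mix (positive) and DMSO (negative).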
TDP43 rescue: qHTS of TDP-43 Inhibitors. TDP-43 expressing yeast growth rescue, BacTiter-Glo, 24 h. AID 652104, 2013. 410,000 compounds, 1.8% hits. Potency, µM (doses to about 46.1 µM), actives largely listed as activators; further: nearly all actives have a fitted effect of over 50% in size
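Yeast cells expressing TDP-43 under galactose induction are exposed to compounds for 24 hr at 30 deg C. BacTiter-Glo luminescence measures growth, so protective compounds score as activators.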
AT treatment: qHTS Assay for Identifying a Potential Treatment of Ataxia-Telangiectasia; F2112 A-T fibroblasts, KAP-1 phosphorylation AlphaLISA; neocarzinostatin DNA damage 30 min before lysis; Potency, µM (series often up to 57.5 µM), usual class: activators; 320,000 compounds, 0.19% hits; further: nearly all actives have a fitted effect of over 45% in size
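ATM-like activity read as KAP-1 phosphorylation via AlphaLISA donor/acceptor antibody pairs after lysis and 6 hr at 25C. Cells were ATM-null patient fibroblasts (F2112, hTERT), dosed 60 min, then exposed to the DSB inducer NCS for 30 min.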
GRP78 ERSR act: qHTS for Inducers of the Endoplasmic Reticulum Stress Response (ERSR) in Human Glioma: qHTS. 420,000 compounds, 0.02% hits. U87-MG GRP78 promoter luciferase reporter, 16 h. Potency, µM, usual class: activators; further: series mostly up to about 76 µM; nearly all actives have a fitted effect of over 35% in size
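ERSR induction read as luciferase luminescence (Bright-Glo, 10 min at room temperature) in stably transfected human U87-MG glioma cells exposed to compounds for 16 h, using GRP78 as sensor.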
Of the large screens only hits and unclear results are named; the others gave an inactive call. The call rests on the fitted dose curve; in most records, active means well fitted curve in the direction sought with a large enough effect; inconclusive means small, poorly fitted or top-dose-only effect, or another doubt; inactive means no such curve, though single readings can be large; an effect the other way counts as inactive or inconclusive.

CC(/C=N/NC(=O)c1cc(C(C)C)[nH]n1)=C\c1ccccc1	aSyn rescue 4µM
Clc1ccc(-c2nc3ccc(Br)cn3c2Cc2cccc(Cl)c2)cc1	TDP43 rescue 32µM (no result: Mito fusion yeast, AT treatment)
O=C(NCCc1csc(-c2ccccc2)n1)c1c(F)cccc1Cl	TDP43 rescue 12.6µM
NNc1nc(Nc2ccccc2)nc(Nc2ccccc2)n1	none
COc1cc(O)c2c(c1)O[C@H](c1ccccc1)CC2=O	none (no result: aSyn rescue, Mito fusion yeast, Abeta yeast res, TDP43 rescue, AT treatment)
CCOC(=O)c1c(-c2ccc(F)cc2)csc1NC(=O)CCN1CCOCC1	Mito fusion yeast 11.2µM
C1=C(c2ccccc2)Nc2ncnn2C1c1ccccc1 (configuration not stated)	TDP43 rescue 20µM (no result: Mito fusion yeast, AT treatment)
CCC1CN(CCNC(=O)c2ccc3c(c2)OCO3)Cc2cc(OC)ccc2O1 (configuration not stated)	none (no result: aSyn rescue, Mito fusion yeast, Abeta yeast res, TDP43 rescue, AT treatment)
O=C(NCCN1Cc2ccccc2OC(c2ccccc2F)C1)c1cncs1 (configuration not stated)	none (no result: aSyn rescue, Mito fusion yeast, Abeta yeast res, TDP43 rescue, AT treatment)
Cc1ccc(-c2nc(CCNC(=O)c3ccco3)cs2)cc1	none
Cn1cnc([N+](=O)[O-])c1Sc1ccc(Br)cc1	TDP43 rescue inconclusive
COc1ccccc1NC(=O)COC(=O)c1c(C)nn(-c2ccccc2)c1C	TDP43 rescue 18µM
O=S(=O)(NCC(c1ccco1)N1CCc2ccccc21)c1ccccc1 (configuration not stated)	Mito fusion yeast inconclusive, TDP43 rescue 22µM
COc1cc(-c2cc(C)c3c(OC)ccc(OC)c3n2)cc2c1OCCN(Cc1cn(C)nc1C)C2	none (no result: aSyn rescue, Mito fusion yeast, Abeta yeast res, TDP43 rescue, AT treatment)
COc1ccccc1NS(=O)(=O)c1ccc2ccccc2c1	TDP43 rescue 20µM
CC1CCCCC12NC(=O)N(CC(=O)NCCc1c[nH]c3ccccc13)C2=O (configuration not stated)	none
O=C(CCCCCn1c(=S)[nH]c2ccccc2c1=O)NCc1ccc2c(c1)OCO2	TDP43 rescue 7.1µM
CS(=O)(=O)c1[nH]nc(-c2cccc(Cl)c2)c1C#N	AT treatment 40µM
O=C(NCC1Cc2cc(-c3cnc4ccccc4c3)cc(F)c2O1)c1cnsn1 (configuration not stated)	none (no result: aSyn rescue, Mito fusion yeast, Abeta yeast res, TDP43 rescue, AT treatment)
COc1cc(-c2nc(CCNC(=O)c3ccco3)cs2)cc(OC)c1OC	none
CCOc1ccc(N(CC(=O)Nc2cc(C)ccc2C)S(=O)(=O)c2c(C)[nH]c(=O)[nH]c2=O)cc1	AT treatment 28µM
COc1ccc2c(C)cc(SCC(=O)NC3CCCC3)nc2c1	aSyn rescue 11µM (no result: Mito fusion yeast)
CC(C)(C)n1ncc2c(=O)n(Cc3cccc(Cl)c3Cl)cnc21	none (no result: aSyn rescue, Mito fusion yeast, Abeta yeast res, TDP43 rescue, AT treatment)
Cc1nc2ccccc2cc1OCc1ccc(Cl)cc1	TDP43 rescue inconclusive
CC(C)(C)Cc1c(-c2ccc(Cl)cc2)nc2ccc(Br)cn12	TDP43 rescue 35µM (no result: Mito fusion yeast, AT treatment)
Cc1c(CC(=O)NCCCC(=O)O)c(=O)oc2cc3occ(-c4ccccc4)c3cc12	none
COc1cccc(-c2coc3cc4oc(=O)c(CCC(=O)O)c(C)c4cc23)c1	Mito fusion yeast 22.4µM
COc1ccc(S(=O)(=O)N2CCN(C(=O)c3ccc4ccccc4n3)CC2)cc1	none
CC(=O)/C(=C\N(C)C)Sc1ccc(C)cc1	none
N#Cc1c(-c2cccc(Cl)c2)[nH]c(=S)[nH]c1=O	none
CC(=O)/C(=C\N(C)C)Sc1ccc(Cl)cc1	aSyn rescue inconclusive, Abeta yeast res inconclusive, TDP43 rescue 22µM
O=[N+]([O-])c1ncccc1OCc1ccccc1Br	TDP43 rescue inconclusive
Cc1nn(-c2ccccc2)c(C)c1/C=C/C(=O)OCC(=O)Nc1ccc(C(N)=O)cc1	none
O=C(c1ccco1)N1CCN(S(=O)(=O)c2c(Cl)cccc2Cl)CC1	TDP43 rescue 16µM

Bioassay records as filed in PubChem BioAssay.
